Data published in PubChem BioAssay (NCI).
The panel holds about 79,000 compounds, 15% with a hit somewhere; the sample as a whole holds those more often. Active and inactive are the calls of the source. Cut-off read from the data, not from the text of the source: active = growth inhibition above about 70%; inactive = the rest.

Assay: NCI Yeast Anticancer Drug Screen. Data for the rad50 strain (AID 155);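 note: 0% = growth of vehicle-only cultures of the same strain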
Conditions: S. cerevisiae rad50 strain growth inhibition; at 50.0 µM; hits give high values
Procedure, shortened: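 Growth of the mutant yeast was measured after compound exposure and referenced to vehicle-treated cultures.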

SMILES	growth inhibition
N#Cc1c(C#N)c(-c2cccc([N+](=O)[O-])c2)n(-c2ccccc2)c1N	15.9% (inactive)
Nc1ncnc(N)c1NC(=O)CCCCc1ccccc1	4.25% (inactive)
CC1=C2CC[C@@]3(C)C(=CCC3O)C2(C)CCC1=O (stereo not given in full)	-1.3% (inactive)
O=C1c2ccccc2-c2nc3cc4ccccc4cc3nc21	20.1% (inactive)
CCC(CC)C(=O)OCCOc1ccccc1	0.9% (inactive)
CN1CCN(C(=O)Nc2ccc(N=Nc3ccccc3)cc2)CC1	-9.3% (inactive)
Cc1cc2c(cc1C)NS(=O)(=O)N2	18.4% (inactive)
CC(C)/C=C\C(=O)CC(C)C	-3.65% (inactive)
CC(C)=NOC(=O)Nc1cccc2c1OCO2	-30.3% (inactive)
CC(C)NC(=O)Nc1cccc(Cl)c1	0.75% (inactive)
CN=C(c1ccccc1)N(O)c1ccccc1	-16.1% (inactive)
C=CC(=O)NC1CCCCC1	-8.9% (inactive)
O=c1c2c(-c3ccccc3)c3ccccc3nc2cnn1-c1ccccc1	-18.4% (inactive)
CC(C)CN(CC(C)C)C(=O)C1CCCC[C@@H]1C(=O)O (stereo not given in full)	16.9% (inactive)
C=CCOC(=O)Nc1ccc(C)c(NC(=O)OCC=C)c1	-28.3% (inactive)
CCOP(=O)(OCC)C(Cc1ccc(OC)c(OC)c1)N=C(c1ccccc1)c1ccccc1 (stereo not given)	4.8% (inactive)
c1ccc(-c2ccccc2N=C2N=NN=N2)cc1	-1% (inactive)
S=C1c2cc(Cl)ccc2NC(=NC2CCCC2)C2CSCN12 (stereo not given)	7.65% (inactive)
CCOC(=O)/C(C#N)=C/Nc1c(C)n(C)n(-c2ccccc2)c1=O	0.95% (inactive)
CC(=O)N/N=C/c1ccc([N+](=O)[O-])s1	13.3% (inactive)

SMILES	growth inhibition
O=C(O)C(=O)Cc1ccc(Br)cc1[N+](=O)[O-]	5.45% (inactive)
CC(C)C(=O)Nc1nc2c(ncn2C2OC(CO)C(O)C2O)c(=O)[nH]1 (stereo not given)	5.9% (inactive)
CC(SC(=S)N1CCOCC1)C(=O)O (stereo not given)	2.65% (inactive)
O=C(Nc1ccc([N+](=O)[O-])cc1)c1cc(N2CCOCC2)ccn1	38% (inactive)
N#C/C(=C\c1ccccc1)c1cccc(Cl)c1	-32.2% (inactive)
Cc1ccc(S(=O)(=O)OC2CCCCCCCCCCC2=O)cc1 (stereo not given)	-3.55% (inactive)
CCOC(=O)CN=NNc1ccccc1C(C)=O	21.4% (inactive)
COc1ccc(NC(=S)NN=C(C)c2cccc(C(C)=NNC(=S)Nc3ccc(OC)cc3)n2)cc1	-26.1% (inactive)
O=P(c1ccccc1)(c1ccccc1)C(O)c1cccs1 (stereo not given)	12.8% (inactive)
CCOc1ncc(C(O)c2ccco2)c(OCC)n1 (stereo not given)	-0.85% (inactive)
N#C/C(=N/Nc1nc[nH]c1C(N)=O)C(=O)Nc1ccccc1	8.6% (inactive)
CSC(SC)=C(C(=O)c1ccc(Cl)cc1)n1c(=O)sc2cc(Br)ccc21	-19% (inactive)
O=C(Nc1nc2ncn(CCI)c2c(=O)[nH]1)c1ccccc1	-8.3% (inactive)
O=C(C[n+]1cccc(Cl)c1)c1cccc([N+](=O)[O-])c1	-25.7% (inactive)
NC(=O)COc1c(Br)cc(Br)cc1Br	-1.55% (inactive)
Cc1cc(C)cc(C(=O)OC2CCCC2)c1	1.2% (inactive)
O=C1Nc2ncnc(Cl)c2Cc2ccccc21	-2.6% (inactive)
C/C(CC(=O)N1CCCCC1)=N\NC(N)=S	-6.95% (inactive)
COc1ccc(/C=C2/CCOC2=O)cc1	44.1% (inactive)
Cn1c(C2CCc3cc(O)ccc3C2)cccc1=O (stereo not given)	-26.8% (inactive)
